“And” between values parts separate entries of the source, which are not always exact repeats. Equal entries are not always repeated. Unmarked numbers belong to inactive results. The source made the active and inactive calls. Unless noted, no rule for the calls is given here.

Assay [1] can be described thus: antimalarial activity against Dd2 strain (AID 2302;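 active = growth inhibition above 50% at the single 2 µM test dose, taken to imply half-maximal potency below 2 µM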;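 also: 0% = DMSO untreated growth and 100% = chloroquine plus artemisinin killed control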). The following applies: P. falciparum Dd2 in RBCs, LDH growth readout, 72 h; at 2 µM; active compounds read high.
A short description of assay [2]: human hepatoma cell viability loss – ATP luminescence, cytotoxicity control for P. falciparum antimalarial project, primary screen (AID 2303;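 active = inhibition above 50%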;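 also: 0% = DMSO wells and 100% = digitonin-killed cells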). The following applies: HepG2 viability, 24-48 h, at 10 µM, active compounds read high.
Assay [3] concerns the target L-lactate dehydrogenase (Plasmodium falciparum (isolate CDC / Honduras)) (UniProt Q27743). Kind of assay: PfLDH activity inhibition – cell lysate, 3D7 strain, counter-screen for P. falciparum growth inhibition project (AID 2304).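 Also: 0% = vehicle and 100% = reference inhibitor.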 As to conditions: P. falciparum 3D7 crude extract, LDH APAD/NBT absorbance; at 2 µM; active compounds read high.
A short description of assay [4]: inhibition of 3D7 malaria parasite growth – strain 3D7 (AID 2306).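 Also: 0% = DMSO wells and 100% = chloroquine plus artemisinin control wells.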 As to conditions: P. falciparum 3D7 erythrocytic growth, LDH absorbance, 72 h; at 2 µM; active compounds read high.
Assay [5] is described as follows: compounds altering circadian rhythm period length – cell-based, LOPAC library, luminescence reporter (AID 2774).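 Also: values are relative to mean of DMSO wells on each plate.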 As to conditions: circadian reporter cells, at 7 µM, actives lie on both sides.

Sequence of L-lactate dehydrogenase (Plasmodium falciparum (isolate CDC / Honduras)) (Q27743 whole entry, looked up): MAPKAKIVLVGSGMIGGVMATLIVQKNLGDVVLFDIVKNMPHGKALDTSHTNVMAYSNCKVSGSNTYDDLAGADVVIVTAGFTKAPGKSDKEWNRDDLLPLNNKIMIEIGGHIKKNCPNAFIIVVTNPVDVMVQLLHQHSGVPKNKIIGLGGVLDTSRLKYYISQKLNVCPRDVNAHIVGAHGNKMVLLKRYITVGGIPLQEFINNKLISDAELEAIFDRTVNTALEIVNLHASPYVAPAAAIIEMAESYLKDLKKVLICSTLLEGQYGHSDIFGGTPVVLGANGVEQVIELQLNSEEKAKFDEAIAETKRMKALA

For the molecule `CN(C)c1nc(NN=Cc2cc(Cl)ccc2O)nc(Nc2ccc(F)cc2)n1`, the growth inhibition in assay [1] was 46%; in assay [4], 94% (active). For the same molecule, the inhibition in assay [2] is 32%; in assay [3], -3%.

Consider `ON=C1CCc2cc(-c3cc(-c4ccc(OC5CCNCC5)cc4)oc3-c3ccncc3)ccc21`, for which the growth inhibition in assay [1] is 99% (active); in assay [4], 101% (active). Also, the inhibition in assay [2] is 34%; in assay [3], 3%.

As to `N=C(N)c1ccc(C=Cc2ccc(C(=N)N)cc2O)cc1`, the growth inhibition was 80% (active) in assay [1] and 92% (active) in assay [4]. Besides, the inhibition in assay [2] was 10%; in assay [3], 4%.

For the molecule `c1cc2nc(CCCCCc3nc4ccc(C5=N[C@@H]6CCCC[C@@H]6N5)cc4[nH]3)[nH]c2cc1C1=N[C@@H]2CCCC[C@@H]2N1`, the growth inhibition was 98% (active) in assay [1] and 96% (active) in assay [4]. Also, the inhibition is 8% in assay [2] and 1% in assay [3].

With `Cc1[nH]c2c(c(=O)c1Cl)-c1ccc(Oc3cccc(C(F)(F)F)c3)cc1C2=O`, the growth inhibition in assay [1] is 97% (active); in assay [4], 98% (active). Moreover, the inhibition in assay [2] is 25%; in assay [3], 2%.

`O=C(NC=Nc1cc([N+](=O)[O-])c(-c2ccncc2)n1-c1ccccc1)c1cccc(O)c1`: the growth inhibition is 56% (active) in assay [1] and 100% (active) in assay [4]. The values for the inhibition in assay [2] and in assay [3] were 2% and 4%, respectively.

As for `CC(C)C[C@@H](C(=O)N[C@H](C(=O)Nc1nccs1)C(C)(C)C)[C@H](CCC(F)(F)F)N(O)C=O`, the values for the growth inhibition in assay [1] and in assay [4] were 71% (active) and 97% (active), respectively. The inhibition in assay [2] was 11%; in assay [3] it was 5%.

For `CN(C)c1nc(NCc2ccccc2)nc(NN=Cc2cc([N+](=O)[O-])ccc2O)n1`, the growth inhibition in assay [1] is 90% (active); in assay [4] it was 100% (active). Besides, the inhibition in assay [2] was 48%; in assay [3] it was -5%.

Take `Cc1cc(C)c2c(c1)C(=NO)CCN2`: the growth inhibition in assay [1] is 2%; in assay [4], 94% (active). Further, the inhibition in assay [2] is 2%; in assay [3] it was 7%.

As for `O=C(Nc1cccc(-c2nn3ccccc3c2-c2ccnc(Nc3ccc(-c4cc[nH]n4)cc3)n2)c1)c1c(F)cccc1F`, the growth inhibition in assay [1] and in assay [4] was 98% (active) in each case. Moreover, the inhibition was 68% (active) in assay [2] and 5% in assay [3].

With `CN(C)C[C@H](O)[C@@H](c1ccccc1)c1ccc(Cl)cc1`, the figures for the growth inhibition in assay [1] and in assay [4] were 4% and 99% (active), respectively. Further, the inhibition is 4% in assay [2] and 2% in assay [3].

Consider `CCC[C@@H]([C@@H](CC1CCCCC1)C(=O)N[C@H](C(=O)Nc1ccccn1)[C@H](C)CC)N(O)C=O`, for which the growth inhibition in assay [1] is 87% (active); in assay [4] it was 96% (active). Besides, the inhibition in assay [2] was 24%; in assay [3] it was 2%.

On to `COc1cc(-c2nc(-c3ccc4c(c3)CCC4=NO)c(-c3ccncc3)[nH]2)ccc1OCCN1CCCCC1`, for which the figures for the growth inhibition in assay [1] and in assay [4] were 80% (active) and 101% (active), respectively. Further, the inhibition in assay [2] is 75% (active); in assay [3], 1%.

For `O=C(NC=Nc1cc([N+](=O)[O-])c(-c2cccnc2)n1-c1ccc(O)cc1)c1ccccc1`, the growth inhibition was 62% (active) in assay [1] and 102% (active) in assay [4]. The inhibition in assay [2] is 17%; in assay [3], 6%.

For the molecule `COc1ccc2nc(C)cc(NN=Cc3cc(C)ccc3O)c2c1`, the growth inhibition in assay [1] and in assay [4] was 100% (active) each time. Also, the values for the inhibition in assay [2] and in assay [3] were 78% (active) and -2%, respectively.

As for `COc1ccc2nccc([C@@H](O)CN3CC[C@H](NCc4nc5c(cc4Cl)SCC(=O)N5)[C@H](F)C3)c2c1`, the growth inhibition in assay [1] was 94% (active) and 100% (active); in assay [4] it was 94% (active) and 99% (active). Besides, the inhibition in assay [2] is 10% and 20%; in assay [3] it was -3% and 1%.

Take `CCOc1cc(C=Cc2nc3ccccc3c(=O)[nH]2)cc(Cl)c1O`: the values for the growth inhibition in assay [1] and in assay [4] were 90% (active) and 83% (active), respectively. The values for the inhibition in assay [2] and in assay [3] were 25% and 2%, respectively.

As to `COc1ccc2nc(/N=C(/N)NC(=O)Nc3ccccc3)nc(C)c2c1`, the figures for the growth inhibition in assay [1] and in assay [4] were 15% and 90% (active), respectively. Besides, the values for the inhibition in assay [2] and in assay [3] were 3% and -1%, respectively.

`CCC[C@@H]([C@@H](CC(C)C)C(=O)N[C@@H](CCCCNC(=O)OCc1ccccc1)C(=O)Nc1ncccn1)N(O)C=O`: the growth inhibition in assay [1] is 98% (active); in assay [4], 100% (active). The inhibition was 3% in assay [2] and 4% in assay [3].

Regarding `CCCCCC(C)C(C)c1cc(O)c2c(c1)OC(C)(C)CC2=Cc1ccncc1` (stereo not given), the growth inhibition in assay [1] is 78% (active); in assay [4], 100% (active). Besides, the inhibition was -8% in assay [2] and 2% in assay [3].

Consider `CCC[C@@H]([C@@H](CC(C)C)C(=O)N[C@@H](CCCN=C(N)NS(C)(=O)=O)C(=O)Nc1nccs1)N(O)C=O`, for which the growth inhibition was 41% in assay [1] and 95% (active) in assay [4]. Besides, the results for the inhibition in assay [2] and in assay [3] were 10% and 0%, respectively.

As to `O=[N+]([O-])c1ccc(C=NO)nc1`, the growth inhibition was 98% (active) in assay [1] and 80% (active) in assay [4]. Further, the inhibition was 80% (active) in assay [2] and 2% in assay [3].

Turning to `O=C(/C=C/c1ccc(Cl)c(Cl)c1)NCCCCCN1CC[C@H](c2c[nH]c3ccccc23)[C@@H](O)C1`, the growth inhibition in assay [1] is -2%; in assay [4], 99% (active). Further, the inhibition in assay [2] is 34%; in assay [3] it was -3%.

With `Oc1cccc(-c2nc3ccc(C4=N[C@H]5CCCC[C@H]5N4)cc3[nH]2)c1`, the values for the growth inhibition in assay [1] and in assay [4] were 97% (active) and 98% (active), respectively. Moreover, the inhibition is -3% in assay [2] and 1% in assay [3].

Take `CCC[C@@H]([C@@H](CC1CCCCC1)C(=O)N[C@H](C(=O)Nc1nccc(N)n1)C(C)(C)C)N(O)C=O`: the growth inhibition is 82% (active) in assay [1] and 96% (active) in assay [4]. For the same molecule, the results for the inhibition in assay [2] and in assay [3] were 25% and 5%, respectively.

Take `O=C(/C=C/c1ccc(Cl)c(Cl)c1)NCCCCCN1CC[C@H](c2c[nH]c3ccccc23)[C@H](O)C1`: the growth inhibition was 9% in assay [1] and 96% (active) in assay [4]. Besides, the inhibition in assay [2] was 12%; in assay [3], -5%.

Take `O=[N+]([O-])c1cccc(-c2nc3ccc(C4=N[C@H]5CCCC[C@H]5N4)cc3[nH]2)c1`: the growth inhibition is 81% (active) in assay [1] and 101% (active) in assay [4]. For the same molecule, the values for the inhibition in assay [2] and in assay [3] were 4% and -7%, respectively.

Turning to `COc1cc(-c2nc(-c3ccc4c(c3)CCC4=NO)c(-c3ccncc3)[nH]2)ccc1OCCN1CCN(C)CC1`, the figures for the growth inhibition in assay [1] and in assay [4] were 77% (active) and 99% (active), respectively. The inhibition was 53% (active) in assay [2] and 3% in assay [3].

On to `O=[N+]([O-])c1ccc(Nc2nc(NN=Cc3cc(Cl)cc(Cl)c3O)nc(Nc3ccccc3)n2)cc1`, for which the growth inhibition in assay [1] was 72% (active); in assay [4], 100% (active). Besides, the inhibition in assay [2] is 29%; in assay [3] it was -6%.

In the case of `O=[N+]([O-])c1ccc(-c2nc3ccc(C4=N[C@H]5CCCC[C@H]5N4)cc3[nH]2)cc1`, the growth inhibition was 30% in assay [1] and 100% (active) in assay [4]. Moreover, the inhibition in assay [2] was -1%; in assay [3], 3%.

For `Cc1ccc(-c2cncc(-c3cc(NC4CCN(Cc5ccccc5)CC4)nc(-c4ccccc4)n3)c2)cc1`, the growth inhibition was 66% (active) in assay [1] and 100% (active) in assay [4]. Further, the inhibition in assay [2] is -2%; in assay [3] it was -4%.

Consider `CC(=O)NCCc1ccc(O)c(O)c1`, for which the period change in assay [5] is -0.045 h.

Consider `CCCC[C@@H](C(=O)NCc1ccccc1C(F)(F)F)N1C(=O)CCC1C(=O)Nc1ccc([N+](=O)[O-])cc1` (stereo not given in full), for which the growth inhibition was 2% in assay [1] and 94% (active) in assay [4]. In addition, the results for the inhibition in assay [2] and in assay [3] were 7% and 0%, respectively.

With `CCN1CCN(c2cc(C)c3cc(NC(=O)c4ccc(C(C)(C)C)cc4)ccc3n2)CC1`, the inhibition was 34% in assay [2] and -3% in assay [3]. Besides, the growth inhibition in assay [4] is 85% (active).

As for `C=CC[C@H](C[C@H](O)[C@H](Cc1ccccc1)NC(=O)c1ccc(-n2cccn2)cc1)C(=O)NC1CCCCC1`, the growth inhibition is 0% in assay [1] and 96% (active) in assay [4]. Besides, the inhibition in assay [2] and in assay [3] was 1% each time.

Consider `CC[C@H](C)[C@H](NC(=O)[C@H](CC1CCCCC1)[C@H](CC)N(O)C=O)C(=O)Nc1ccccn1`, for which the growth inhibition in assay [1] is 95% (active); in assay [4], 96% (active). In addition, the inhibition is 14% in assay [2] and -1% in assay [3].

As to `CN(C)c1cc(NN=Cc2cc(Cl)ccc2O)nc(N(C)C)n1`, the growth inhibition in assay [1] and in assay [4] was 98% (active) each time. Besides, the inhibition in assay [2] was 3%; in assay [3], 0%.

For `NC(N)=NN=Cc1c[nH]c2ccc(-c3ccccc3)cc12`, the values for the growth inhibition in assay [1] and in assay [4] were 61% (active) and 84% (active), respectively. Further, the values for the inhibition in assay [2] and in assay [3] were 15% and -2%, respectively.

Consider `CN(Cc1cnc2nc(N)nc(N)c2n1)c1ccc(C(=O)N[C@H](CCC(=O)O)C(=O)O)cc1`, for which the growth inhibition is 44% in assay [1] and 92% (active) in assay [4]. Moreover, the results for the inhibition in assay [2] and in assay [3] were 65% (active) and -4%, respectively. Besides, the period change in assay [5] was 0.095 h.

Consider `CN(C)C(=S)NN=Cc1cccc(O)c1O`, for which the growth inhibition in assay [1] is 55% (active); in assay [4] it was 91% (active). Besides, the inhibition in assay [2] was 11%; in assay [3], -2%.

In the case of `Cc1[nH]c2ccccc2c1C=NNc1nc(Nc2ccccc2)nc(Nc2ccccc2)n1`, the growth inhibition in assay [1] was 23%; in assay [4], 87% (active). The values for the inhibition in assay [2] and in assay [3] were 3% and 6%, respectively.

For the molecule `Oc1c(C=Nn2cnnc2)sc2ccccc12`, the figures for the growth inhibition in assay [1] and in assay [4] were 68% (active) and 93% (active), respectively. Moreover, the inhibition in assay [2] was -4%; in assay [3], 0%.

In the case of `COc1ccc(CCNC[C@@H](O)c2ccc(O)cc2)cc1OC`, the period change in assay [5] is 0.05 h.

For `CC(=NNC(N)=O)C1=C(O)C(c2ccccc2)N(C2CCCCC2)C1=O` (stereo not given), the growth inhibition in assay [1] was 96% (active); in assay [4] it was 93% (active). The inhibition in assay [2] was 59% (active); in assay [3] it was 0%.

(Values after PubChem BioAssay.)
